# Experimental data: PubChem BioAssay (NCATS)
# Values joined by “and” are separate entries in the source; they are usually repeats but may differ in a detail not shown here. Identical values can stand only once. Inconclusive results are not listed. Entries that show only a call come without a potency. Active and inactive are the calls of the source. Unless noted, calls come from the whole dose curve; as a rule, active = well fitted curve in the direction sought with a large enough effect; inconclusive = small, poorly fitted or top-dose-only effect, or another doubt; inactive = no such curve, though single readings can be large; an effect the other way counts as inactive or inconclusive. Where a SMILES comes first, the peptide text is derived from it. Bridges are numbered along the chain shown (N, C = ends). [ ]: non-standard residue; d: D form. The star is where a group is joined. Dab(CH2SO3H) = N[C@@H](CCNCS(=O)(=O)O)C(=O)O; X3 = CC[C@@H](C)CCCCC(=O)*; Dab = NCC[C@H](N)C(=O)O
# Legend:
# [1] = molecular target: Peroxisome proliferator-activated receptor gamma (Homo sapiens) (UniProt P37231); experiment: qHTS assay for small molecule antagonists of peroxisome proliferator-activated receptor gamma signaling (AID 588537; active = well fitted inhibition curve with a large enough effect in the signal ratio, with a control signal flat, not every such curve was filed as active; the % refers to the signal ratio;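 note: reporter cells co-stimulated with 50 nM rosiglitazone agonist during compound treatment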)
# Sequence of Peroxisome proliferator-activated receptor gamma (Homo sapiens) (P37231 whole entry, looked up): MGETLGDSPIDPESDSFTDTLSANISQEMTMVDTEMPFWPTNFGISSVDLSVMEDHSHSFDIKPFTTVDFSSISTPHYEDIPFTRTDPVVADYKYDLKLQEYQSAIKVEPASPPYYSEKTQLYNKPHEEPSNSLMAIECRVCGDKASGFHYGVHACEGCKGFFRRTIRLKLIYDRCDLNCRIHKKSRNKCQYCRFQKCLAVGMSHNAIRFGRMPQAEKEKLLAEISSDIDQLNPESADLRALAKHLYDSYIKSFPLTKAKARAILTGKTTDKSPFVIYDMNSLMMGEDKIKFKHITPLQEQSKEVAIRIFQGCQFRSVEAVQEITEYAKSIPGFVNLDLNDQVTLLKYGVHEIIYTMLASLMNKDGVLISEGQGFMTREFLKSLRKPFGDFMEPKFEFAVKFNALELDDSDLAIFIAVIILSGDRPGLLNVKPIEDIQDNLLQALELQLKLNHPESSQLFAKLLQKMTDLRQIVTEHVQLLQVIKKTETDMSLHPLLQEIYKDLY
# How it was run: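 HEK293 cells, PPAR-gamma-UAS-bla, 3000/well. Pre-incubation 6-6.5 h, 37 C. Compound titration with rosiglitazone 50 nM final, 16 h. CCF4 dye, 2 h RT, dual-emission fluorescence.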
# [2] = molecular target: Vitamin D3 receptor (Homo sapiens) (UniProt P11473); experiment: qHTS assay for small molecule antagonists of vitamin D receptor signaling (AID 588541; calls by dose curve;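 note: receptor activated by calcitriol during compound treatment; series mostly up to about 77 µM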)
# Sequence of Vitamin D3 receptor (Homo sapiens) (P11473 whole entry, looked up): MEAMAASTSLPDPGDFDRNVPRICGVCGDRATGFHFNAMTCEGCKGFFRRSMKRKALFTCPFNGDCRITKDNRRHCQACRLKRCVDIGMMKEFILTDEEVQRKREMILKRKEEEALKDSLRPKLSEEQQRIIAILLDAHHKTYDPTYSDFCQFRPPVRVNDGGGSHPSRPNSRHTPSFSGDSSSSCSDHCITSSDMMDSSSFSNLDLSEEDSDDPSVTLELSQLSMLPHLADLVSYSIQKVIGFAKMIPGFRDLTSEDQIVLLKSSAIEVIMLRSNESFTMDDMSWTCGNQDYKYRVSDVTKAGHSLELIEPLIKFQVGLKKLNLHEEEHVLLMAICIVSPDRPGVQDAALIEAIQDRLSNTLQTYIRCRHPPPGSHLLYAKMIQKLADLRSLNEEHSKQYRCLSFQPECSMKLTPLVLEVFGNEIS
# How it was run: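 VDR-UAS-bla HEK293T cells (2000/well, 2% charcoal-stripped FBS) were treated with titrated compounds plus 1-alpha,25-dihydroxyvitamin D3 (50 nM or 3 nM final) for 16 h at 37 C. CCF4 beta-lactamase fluorescence was read; Hill fits gave IC50.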
# [3] = molecular target: Vitamin D3 receptor (Homo sapiens) (UniProt P11473); experiment: qHTS assay for small molecule agonists of vitamin D receptor signaling (AID 588543; calls by dose curve)
# How it was run: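 GeneBLAzer VDR-UAS-bla HEK293T cells in 2% charcoal-stripped FBS medium were dosed with compound titrations for 16 h at 37 °C; CCF4 β-lactamase readout (405 nm ex, 460/530 nm em). EC50 and efficacy from Hill fits, normalized to 50 nM calcitriol (100%) and DMSO (0%).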
# [4] = qHTS assay for small molecule agonists of retinoid X receptor alpha signaling (AID 588544; calls by dose curve); conditions: HEK293T RXRa-UAS-bla, beta-lactamase reporter, 18 h; 530 nm emission
# [5] = molecular target: Retinoic acid receptor RXR-alpha (Homo sapiens) (UniProt P19793); experiment: as above
# Sequence of Retinoic acid receptor RXR-alpha (Homo sapiens) (P19793 whole entry, looked up): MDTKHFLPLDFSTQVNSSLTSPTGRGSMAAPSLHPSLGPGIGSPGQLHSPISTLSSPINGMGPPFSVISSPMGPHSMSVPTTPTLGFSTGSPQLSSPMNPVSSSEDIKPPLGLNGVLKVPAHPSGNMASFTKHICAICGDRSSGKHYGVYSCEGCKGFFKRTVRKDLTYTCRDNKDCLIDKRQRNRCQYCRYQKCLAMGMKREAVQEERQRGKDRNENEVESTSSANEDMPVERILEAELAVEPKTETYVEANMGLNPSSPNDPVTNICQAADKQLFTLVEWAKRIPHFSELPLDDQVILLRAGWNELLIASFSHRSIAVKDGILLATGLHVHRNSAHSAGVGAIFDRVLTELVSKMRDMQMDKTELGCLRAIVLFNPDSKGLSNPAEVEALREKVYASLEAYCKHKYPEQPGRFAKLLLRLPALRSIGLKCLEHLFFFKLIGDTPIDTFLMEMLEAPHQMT
# [6] = molecular target: Thyroid hormone receptor beta (Homo sapiens) (UniProt P10828); experiment: qHTS assay for small molecule agonists of thyroid hormone receptor beta signaling (AID 588545; calls by dose curve)
# Sequence of Thyroid hormone receptor beta (Homo sapiens) (P10828 whole entry, looked up): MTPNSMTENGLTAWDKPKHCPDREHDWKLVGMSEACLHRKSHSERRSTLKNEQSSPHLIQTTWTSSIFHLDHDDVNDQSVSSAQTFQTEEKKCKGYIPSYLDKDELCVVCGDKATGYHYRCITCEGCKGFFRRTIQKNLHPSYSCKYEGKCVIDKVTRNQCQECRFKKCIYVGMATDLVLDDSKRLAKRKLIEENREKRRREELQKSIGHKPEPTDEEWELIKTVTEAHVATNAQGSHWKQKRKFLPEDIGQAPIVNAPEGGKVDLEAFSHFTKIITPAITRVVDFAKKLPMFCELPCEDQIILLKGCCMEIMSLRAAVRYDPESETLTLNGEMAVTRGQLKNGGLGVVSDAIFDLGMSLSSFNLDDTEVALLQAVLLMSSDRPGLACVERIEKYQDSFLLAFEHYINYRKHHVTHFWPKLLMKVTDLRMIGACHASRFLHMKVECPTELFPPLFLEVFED
# How it was run: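 In this cell-based screen, titrated compounds act on HEK 293 cells held in medium with 2% charcoal/dextran FBS, NEAA and pyruvate for 18 hrs at 37 C. Responses are expressed relative to T3 (10 nM) as 100% and basal DMSO as 0%.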
# [7] = qHTS assay for small molecule antagonists of retinoid X receptor alpha signaling (AID 588546; active = well fitted inhibition curve with a large enough effect in the signal ratio, with a control signal flat, not every such curve was filed as active; the % refers to the signal ratio;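 note: cells stimulated with 9-cis-retinoic acid as agonist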); conditions: HEK293T RXRa-UAS-bla, beta-lactamase ratio, antagonist mode; measured here: W530 green channel, cytotoxicity proxy
# How it was run: (§1)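 Beta-lactamase reporter inhibition, read as CCF4 fluorescence ratio (ex 405, em 460/530 nm) after 2 h at RT. HEK293T UAS-bla cells, 2500/well, were stimulated with 9-cis-RA at 500 or 100 nM final alongside test compound for 18 h at 37 C.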
# [8] = molecular target: Retinoic acid receptor RXR-alpha (Homo sapiens) (UniProt P19793); experiment: as above; conditions: HEK293T RXRa-UAS-bla, beta-lactamase ratio, antagonist mode
# How it was run: as §1
# [9] = molecular target: Thyroid hormone receptor beta (Homo sapiens) (UniProt P10828); experiment: qHTS assay for small molecule antagonists of thyroid hormone receptor beta signaling (AID 588547; active = well fitted inhibition curve with a large enough effect in the signal ratio, with a control signal flat, not every such curve was filed as active; the % refers to the signal ratio;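 note: cells stimulated with 0.4 nM T3 agonist during compound exposure; series mostly up to about 77 µM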); conditions: TR-UAS-bla HEK293, beta-lactamase ratio, antagonist mode, 18 h
# How it was run: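 TR-UAS-bla GripTite HEK293 cells in 2% charcoal/dextran FBS medium were preincubated 4 h at 37 C, given compound (0.59 nM to 92 uM) plus 0.4 nM T3 (final) for 18 h, then CCF4 for 2 h at RT; Hill fit gave IC50.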
# [10] = molecular target: Voltage-gated inwardly rectifying potassium channel KCNH2 (Homo sapiens) (UniProt Q12809); experiment: qHTS Assay for Small Molecule Inhibitors of the Human hERG Channel Activity (AID 588834);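 note: lower thallium flux fluorescence means stronger hERG block; nearly all actives have a fitted effect of over 50% in size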; note: potency is the fitted concentration of half-maximal effect
# Sequence of Voltage-gated inwardly rectifying potassium channel KCNH2 (Homo sapiens) (Q12809 whole entry, looked up): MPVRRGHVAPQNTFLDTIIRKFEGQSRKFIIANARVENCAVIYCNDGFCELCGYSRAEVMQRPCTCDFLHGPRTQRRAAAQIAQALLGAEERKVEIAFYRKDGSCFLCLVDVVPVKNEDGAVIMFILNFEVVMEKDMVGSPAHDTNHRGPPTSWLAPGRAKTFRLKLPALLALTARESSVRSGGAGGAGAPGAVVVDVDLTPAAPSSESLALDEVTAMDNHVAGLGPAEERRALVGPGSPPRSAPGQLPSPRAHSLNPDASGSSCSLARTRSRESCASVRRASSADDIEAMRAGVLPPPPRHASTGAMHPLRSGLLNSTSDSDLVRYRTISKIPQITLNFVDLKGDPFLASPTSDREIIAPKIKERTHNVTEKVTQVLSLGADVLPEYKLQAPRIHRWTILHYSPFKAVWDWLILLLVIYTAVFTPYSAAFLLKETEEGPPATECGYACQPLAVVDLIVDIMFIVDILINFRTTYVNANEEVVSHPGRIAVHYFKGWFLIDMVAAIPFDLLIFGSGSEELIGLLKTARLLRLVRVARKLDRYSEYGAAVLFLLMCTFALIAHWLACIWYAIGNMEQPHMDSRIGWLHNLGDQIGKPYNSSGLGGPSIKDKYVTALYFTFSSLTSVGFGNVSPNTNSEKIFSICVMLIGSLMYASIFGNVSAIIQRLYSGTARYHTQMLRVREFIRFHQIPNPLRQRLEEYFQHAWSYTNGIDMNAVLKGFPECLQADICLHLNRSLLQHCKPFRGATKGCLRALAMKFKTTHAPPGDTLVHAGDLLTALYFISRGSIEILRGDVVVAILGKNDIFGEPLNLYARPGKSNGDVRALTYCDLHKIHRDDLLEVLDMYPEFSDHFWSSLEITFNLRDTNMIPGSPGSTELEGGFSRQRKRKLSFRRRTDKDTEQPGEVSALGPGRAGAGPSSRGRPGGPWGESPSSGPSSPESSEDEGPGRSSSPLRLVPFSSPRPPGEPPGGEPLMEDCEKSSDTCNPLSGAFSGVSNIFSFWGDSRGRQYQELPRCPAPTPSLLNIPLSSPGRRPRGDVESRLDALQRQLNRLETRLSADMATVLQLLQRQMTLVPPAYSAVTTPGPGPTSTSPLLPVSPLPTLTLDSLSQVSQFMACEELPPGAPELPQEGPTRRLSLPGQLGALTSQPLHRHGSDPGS
# How it was run: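 In hERG-transduced U2OS cells, dye-loaded for 1 hr at room temperature in dark, test compounds incubated 10 min at 37 °C before thallium stimulation. AC50 values derived by Hill modelling of concentration-response.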
# [11] = molecular target: Luciferin 4-monooxygenase (Photinus pyralis) (UniProt P08659); experiment: Biochemical firefly luciferase enzyme assay for NPC (AID 624030); note: nearly all actives have a fitted effect of over 70% in size; note: potency is the fitted concentration of half-maximal effect
# Sequence of Luciferin 4-monooxygenase (Photinus pyralis) (P08659 whole entry, looked up): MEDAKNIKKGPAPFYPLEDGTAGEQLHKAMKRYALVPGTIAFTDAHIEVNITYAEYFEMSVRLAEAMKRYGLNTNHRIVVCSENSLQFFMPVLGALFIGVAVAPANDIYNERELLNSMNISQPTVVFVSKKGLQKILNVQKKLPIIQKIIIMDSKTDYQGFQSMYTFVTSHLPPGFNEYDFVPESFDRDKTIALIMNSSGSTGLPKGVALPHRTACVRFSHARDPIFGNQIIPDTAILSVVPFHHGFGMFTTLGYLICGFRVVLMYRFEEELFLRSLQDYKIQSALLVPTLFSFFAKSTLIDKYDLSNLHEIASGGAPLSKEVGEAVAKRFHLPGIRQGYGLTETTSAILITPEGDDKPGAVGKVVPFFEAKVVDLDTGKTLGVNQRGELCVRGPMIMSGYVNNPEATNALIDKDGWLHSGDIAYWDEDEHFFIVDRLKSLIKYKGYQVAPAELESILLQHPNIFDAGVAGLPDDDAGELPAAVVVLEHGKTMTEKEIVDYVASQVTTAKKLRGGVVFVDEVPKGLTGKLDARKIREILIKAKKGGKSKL
# How it was run: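 Counter-screen for direct inhibition of the luciferase enzyme by approved-drug library compounds, run at 10 nM enzyme in 50 mM Tris acetate (final). Luminescence was read within 5 min of enzyme-buffer addition and normalized to PTC124 versus DMSO (0%).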
# [12] = S16 Schwann cell PMP22 intronic element firefly luciferase assay (AID 624032); note: nearly all actives have a fitted effect of over 30% in size; note: potency is the fitted concentration of half-maximal effect
# How it was run: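 Rat S16 Schwann cells stably carrying a PMP22 intronic element-driven Fluc reporter were seeded overnight, then exposed to compounds for 24 h at 37 °C. Luminescence was normalized to PTC124 (positive control) and DMSO (0% activity).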
# [13] = S16 Schwann cell PMP22 intronic element beta-lactamase assay (AID 624044; calls by dose curve; note: nearly all actives have a fitted effect of over 15% in size)
# How it was run: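 Beta-lactamase reporter under a PMP22 intronic regulatory element in stable S16 rat Schwann cells; 24 h compound exposure. 460 nm blue signal normalized between DMSO (0%) and potassium clavulanate, with 535 nm FRET tracking viability; curves classed by r2 and response.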
# [14] = S16 Schwann cell viability assay (CellTiter-Glo assay) (AID 624031); note: nearly all actives have a fitted effect of over 70% in size; note: potency is the fitted concentration of half-maximal effect
# How it was run: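 This viability control uses native rat S16 Schwann cells grown in DMEM plus 10% FBS. After a 24 h compound treatment at 37 °C, CellTiter-Glo luminescence reports ATP content, scaled against DMSO-treated and cell-free wells.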
smiles,measurement,setting,value
O=C(O)CCC(=O)C(=O)O,outcome,[1],inactive
same,outcome,[2],inactive
same,outcome,[3],inactive
same,max response,[4],-2.92%
same,outcome,[5],inactive
same,outcome,[6],inactive
same,max response,[7],-14.3%
same,max response,[8],8.74% (inactive)
same,activity change % (negative = inhibition),[9],1.53% (inactive)
same,Potency,[10],inactive
same,Potency,[11],inactive
same,Potency,[12],inactive
CC1=C2[C@@H]([C@H](C)CC[C@H]2/C=C(\C)C(=O)O)[C@H](O)C1,max response,[4],29.1%
same,outcome,[5],inactive
same,outcome,[6],inactive
same,max response,[7],6.79%
same,max response,[8],-2.22% (inactive)
same,Potency,[10],inactive
COc1cc2c(cc1O)CCN[C@]21CS[C@@H]2c3c(OC(C)=O)c(C)c4c(c3[C@H](COC1=O)N1[C@@H]2[C@H]2c3c(cc(C)c(OC)c3O)C[C@@H]([C@@H]1O)N2C)OCO4,Potency,[10],inactive
CC[C@@H](C(=O)[C@@H](C)[C@@H](O)[C@H](C)CCc1ccc(C)c(O)c1C(=O)O)[C@H]1O[C@](CC)([C@H]2CC[C@](O)(CC)[C@H](C)O2)C[C@@H]1C,Potency,[10],inactive
O=C(O)CN(CCN(CC(=O)O)CC(=O)O)CC(=O)O,outcome,[1],inactive
same,max response,[4],-4.26% and -8.64%
same,outcome,[5],inactive
same,max response,[7],-5.66% and -2.36%
same,max response,[8],-4.8% (inactive) and -20.2% (inactive)
same,Potency,[11],inactive
same,Potency,[12],inactive
same,Potency,[13],inactive
Nc1ccn([C@H]2CS[C@@H](CO)O2)c(=O)n1,outcome,[2],inactive
same,outcome,[3],inactive
same,max response,[4],1%
same,outcome,[5],inactive
same,outcome,[6],inactive
same,max response,[7],-4.12%
same,max response,[8],12.8% (inactive)
same,activity change % (negative = inhibition),[9],10.8% (inactive)
same,Potency,[10],inactive
O=CCCCC=O,outcome,[2],inactive
same,outcome,[3],inactive
same,max response,[4],18.3%
same,outcome,[5],inactive
same,outcome,[6],inactive
same,max response,[7],-9.66%
same,max response,[8],27.6% (inactive)
same,activity change % (negative = inhibition),[9],0.64% (inactive)
same,Potency,[10],inactive
same,Potency,[11],inactive
same,Potency,[12],inactive
same,Potency,[13],inactive
CO[C@@H]1[C@@H](O[C@@H]2O[C@H](C)[C@@H](O[C@H]3C[C@@](C)(O)[C@@H](O)[C@H](C)O3)[C@H](N(C)C)[C@H]2O)[C@@H](CC=O)C[C@@H](C)[C@@H](O[C@@H]2CC[C@H](N(C)C)[C@@H](C)O2)/C=C/C=C/C[C@@H](C)OC(=O)C[C@H]1O,Potency,[10],inactive
C[C@]12O[C@H](C[C@]1(O)CO)n1c3ccccc3c3c4c(c5c6ccccc6n2c5c31)CNC4=O,Potency,[10],inactive
same,Potency,[11],inactive
same,Potency,[14],10.2 µM (active)
C/C1=C2N=C(/C=C3N=C(/C(C)=C4\[N-][C@@](C)([C@@H]5N=C1[C@](C)(CCC(=O)NCC(C)OP(=O)(O)O[C@H]1[C@@H](O)[C@@H](n6cnc7cc(C)c(C)cc76)O[C@@H]1CO)[C@H]5CC(N)=O)[C@@](C)(CC(N)=O)[C@@H]4CCC(N)=O)[C@@](C)(CC(N)=O)[C@@H]\3CCC(N)=O)C(C)(C)[C@@H]/2CCC(N)=O.CC(=O)O.[Co] (stereo not given in full),Potency,[10],inactive
CO[C@H]1C[C@H](O[C@H]2[C@H](C)[C@@H](O[C@@H]3O[C@H](C)C[C@H](N(C)C)[C@H]3OC(C)=O)[C@@H](C)C[C@]3(CO3)C(=O)[C@H](C)[C@@H](OC(C)=O)[C@@H](C)[C@@H](C)OC(=O)[C@@H]2C)O[C@@H](C)[C@@H]1OC(C)=O,Potency,[10],inactive
CCCCCCOc1ccc(C(=N)N(CCCC)CCCC)c2ccccc12,Potency,[10],2.24 µM (active)
same,Potency,[11],inactive
same,Potency,[12],22.8 µM (active)
CCCCCC(CC)COC(=O)CC(C(=O)OCC(CC)CCCC)S(=O)(=O)O (stereo not given),Potency,[10],inactive
CC[C@@H](C)CCCCC(=O)N[C@@H](CCNCS(=O)(=O)O)C(=O)N[C@H](C(=O)N[C@@H](CCNCS(=O)(=O)O)C(=O)N[C@H]1CCNC(=O)[C@H]([C@@H](C)O)NC(=O)[C@H](CCNCS(=O)(=O)O)NC(=O)[C@H](CCNCS(=O)(=O)O)NC(=O)[C@H](CC(C)C)NC(=O)[C@@H](CC(C)C)NC(=O)[C@H](CCNCS(=O)(=O)O)NC1=O)[C@@H](C)O (X3-[Dab(CH2SO3H)]T[Dab(CH2SO3H)][Dab][Dab(CH2SO3H)][dL]L[Dab(CH2SO3H)][Dab(CH2SO3H)]T; lactam 4-C),Potency,[10],inactive
NC1C2CN(c3nc4c(cc3F)c(=O)c(C(=O)O)cn4-c3ccc(F)cc3F)CC12 (stereo not given),Potency,[10],inactive
same,Potency,[11],inactive
same,Potency,[14],inactive
same,Potency,[12],inactive
same,Potency,[13],inactive
Cc1cc(C(=O)NNCc2ccccc2)no1,Potency,[10],inactive
same,Potency,[11],inactive
same,Potency,[14],inactive
same,Potency,[12],inactive
same,Potency,[13],inactive
CC[N+](C)(C)Cc1ccccc1Br,Potency,[10],inactive
same,Potency,[11],inactive
same,Potency,[14],inactive
same,Potency,[12],inactive
same,Potency,[13],inactive
CCCCC(=O)O[C@]1(C(=O)CO)[C@H](C)C[C@H]2[C@@H]3CCC4=CC(=O)C=C[C@]4(C)[C@@]3(F)[C@@H](O)C[C@@]21C,Potency,[10],inactive
same,Potency,[11],inactive
same,Potency,[14],inactive
same,Potency,[12],inactive
same,Potency,[13],inactive
O=C(Nc1cccc(C(F)(F)F)c1)c1cc(Br)cc(Br)c1O,Potency,[10],inactive
same,Potency,[11],7.21 µM (active)
same,Potency,[12],inactive
Cc1cn([C@H]2C[C@H](O)[C@@H](CO)O2)c(=O)[nH]c1=O,Potency,[10],inactive
same,Potency,[11],inactive
same,Potency,[14],inactive
CO/N=C(\C(=O)N[C@@H]1C(=O)N2C(C(=O)O)=C(CSc3cnns3)CS[C@H]12)c1csc(N)n1,Potency,[10],inactive
O=C1C(=O)c2ncccc2-c2cccnc21,Potency,[10],inactive
same,Potency,[11],inactive
O=C(O)c1cc(O)c2c(c1)[O][Bi][O]2,Potency,[10],inactive
same,Potency,[11],inactive
same,Potency,[14],inactive
same,Potency,[12],inactive
same,Potency,[13],inactive
C[C@]12CCC(=O)C=C1CC[C@@H]1[C@@H]2[C@@H](O)C[C@@]2(C)[C@H]1CC[C@]2(O)C(=O)COP(=O)(O)O,Potency,[10],inactive
same,Potency,[11],inactive
same,Potency,[14],inactive
same,Potency,[12],inactive
CC(=O)OCC(=O)[C@@]12OC3(CCCC3)O[C@@H]1C[C@H]1[C@@H]3CCC4=CC(=O)C=C[C@]4(C)[C@@]3(F)[C@@H](O)C[C@@]12C,Potency,[10],inactive
CC[C@H]1OC(=O)[C@H](C)[C@@H](O[C@H]2C[C@@](C)(OC)[C@@H](O)[C@H](C)O2)[C@H](C)[C@@H](O[C@@H]2O[C@H](C)C[C@H](N(C)C)[C@H]2O)[C@](C)(O)C[C@@H](C)/C(=N\OCOCCOC)[C@H](C)[C@@H](O)[C@]1(C)O,Potency,[10],inactive
CC(C)N=c1cc2n(-c3ccc(Cl)cc3)c3ccccc3nc-2cc1Nc1ccc(Cl)cc1,Potency,[10],7.08 µM (active)
same,Potency,[11],inactive
same,Potency,[14],inactive
same,Potency,[13],inactive
COc1ccc(C[C@H](N)C(=O)N[C@H]2[C@@H](O)[C@H](n3cnc4c(N(C)C)ncnc43)O[C@@H]2CO)cc1,Potency,[10],inactive
